The list is not random: actives were taken first. Their share in the collection is about 3.1%.
CF NFkB block = blocks PAF-induced NF-kB reporter in cystic fibrosis cells. KKLEB NF-kB-GFP reporter, GFP fluorescence overnight. AID 588850. inhibition, % at 5 µM. actives 0.86% (n = 360,000);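 active = at least 50% inhibition at 5 µM, scaled per plate between neutral and stimulator controls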;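 note: PAF is a Pseudomonas aeruginosa culture filtrate used as stimulus; plate controls were PAF-stimulated DMSO wells for no effect and unstimulated DMSO wells for full effect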
MITF TRPM1 inh = inhibitors of MITF-driven TRPM1 promoter in melanoma cells; inhibition, % at 12.5 µM; SK-MEL-5 TRPM1 promoter luciferase, 24 h; actives 0.83% (n = 330,000);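 active = mean inhibition across replicates of 60% or more, whatever share of single replicates reaches that level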
HIF-2a inh = HIF-2a inhibition | AID 624352 | 786-0 RCC cells HIF-2a reporter, luciferase luminescence, overnight | inhibition, % at 18.8 µM | actives 0.72% (n = 360,000);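 active = inhibition of the luminescence signal of 40% or more relative to plate controls, in a single-dose primary screen at 18.75 µM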
ABHD5 PLIN5 PPI = inhibitors of human ABHD5-perilipin-5 interaction; Q00G26+Q8WTS1; Split G. princeps luciferase complementation, luminescence, 4 h; inhibition, % at 4 µM; actives 0.78% (n = 360,000); AID 602281;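 active = inhibition above the mean inhibition across every tested compound plus 3 SD, cut at about 22% in these data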;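 note: 0% = DMSO only wells and the 100% control is not disclosed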
Peg3 prom inh-1 = inhibitors of Peg3 promoter | actives 1.7% (n = 360,000) | inhibition, % at 20 µM | HeLa PEG-Prom luciferase reporter, luminescence, overnight;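 active = inhibition of at least 50% at 20 µM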
KKLEB cytotox = reduces viability of KKLEB cystic fibrosis airway cells; actives 0.36% (n = 360,000); KKLEB CF airway cells viability, ATPlite luminescence, overnight; hits give low values; cells stimulated with P. aeruginosa culture filtrate; AID 602141; activity change (cytotoxicity), % at 5 µM;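 active = corrected activity change at or below -50% at 5 µM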
Peg3 prom inh-2 = confirmation of Peg3 promoter inhibitors. HeLa PEG-Prom luciferase reporter, luminescence, overnight. actives 84% (n = 1,300). inhibition, % at 20 µM. AID 602417. shares compounds with Peg3 prom inh-1;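 active = at 20 µM dose, 40% or more inhibition averaged across four replicates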
CF NFkB inh conf = CF NF-kB inhibition confirmation, single concentration; shares compounds with CF NFkB block; KKLEB CF airway cells, PAF-induced NF-kB-GFP fluorescence, overnight; inhibition, % at 5 µM; actives 64% (n = 1,300); in the data active = inhibition above about 40%;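 note: stimulus PAF is a Pseudomonas aeruginosa filtrate and not platelet activating factor; plate controls were DMSO wells with stimulus for no effect and unstimulated DMSO wells for full effect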
Mdm2-MdmX confirm = confirmation of inhibitors of human Mdm2/MdmX interaction, set 2 | SaOS-2 split-luciferase Mdm2/MdmX complementation, luminescence | actives 99% (n = 740) | inhibition, % at 8 µM | AID 504601 | shares compounds with HIF-2a inh;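 active = mean inhibition of the luminescence signal across two replicates at or above 26 percent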
Target sequence (O15151 whole entry, looked up): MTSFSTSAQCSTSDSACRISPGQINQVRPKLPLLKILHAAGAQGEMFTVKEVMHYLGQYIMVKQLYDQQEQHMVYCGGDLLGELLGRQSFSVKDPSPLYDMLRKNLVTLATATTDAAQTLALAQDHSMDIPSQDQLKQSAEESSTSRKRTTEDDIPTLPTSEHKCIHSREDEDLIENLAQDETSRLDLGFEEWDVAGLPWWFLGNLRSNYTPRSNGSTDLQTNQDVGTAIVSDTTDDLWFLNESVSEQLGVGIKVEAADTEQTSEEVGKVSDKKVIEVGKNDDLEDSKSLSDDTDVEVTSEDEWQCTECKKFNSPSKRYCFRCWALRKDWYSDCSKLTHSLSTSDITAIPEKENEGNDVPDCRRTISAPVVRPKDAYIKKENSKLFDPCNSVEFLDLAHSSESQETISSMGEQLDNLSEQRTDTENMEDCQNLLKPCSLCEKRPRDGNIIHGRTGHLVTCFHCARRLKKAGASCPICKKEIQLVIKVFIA
Target sequence (Q00987 whole entry, looked up): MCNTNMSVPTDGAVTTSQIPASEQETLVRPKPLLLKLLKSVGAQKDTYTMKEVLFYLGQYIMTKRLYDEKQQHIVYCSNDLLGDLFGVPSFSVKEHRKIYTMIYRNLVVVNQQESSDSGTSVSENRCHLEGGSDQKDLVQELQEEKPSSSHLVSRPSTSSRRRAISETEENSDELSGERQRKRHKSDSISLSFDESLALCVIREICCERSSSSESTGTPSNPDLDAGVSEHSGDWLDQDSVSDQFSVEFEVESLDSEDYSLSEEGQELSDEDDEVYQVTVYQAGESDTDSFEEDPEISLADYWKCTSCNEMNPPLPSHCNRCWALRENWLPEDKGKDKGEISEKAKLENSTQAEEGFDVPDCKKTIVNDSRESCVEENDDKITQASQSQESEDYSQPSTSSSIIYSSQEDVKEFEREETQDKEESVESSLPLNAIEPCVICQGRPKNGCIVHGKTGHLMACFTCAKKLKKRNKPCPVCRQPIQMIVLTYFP
HIF-2a conf = HIF-2a inhibition, single concentration confirmation; AID 651580; inhibition, % at 18.8 µM; 786-0 RCC cells, HIF-2a luciferase reporter luminescence, overnight; shares compounds with HIF-2a inh; actives 56% (n = 1,800);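 active = mean inhibition across four replicates of at least 40 percent at the single tested concentration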
HIF-1a cs = counter-screen for HIF-2a inhibitors: HIF-1a inhibition in MiaPaCa-2 cells; shares compounds with HIF-2a inh; inhibition, % at 18.8 µM; actives 72% (n = 1,800); MiaPaCa-2 HIF-1a luciferase reporter, desferoxamine, overnight; AID 651589;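 active = mean inhibition of the reporter signal across four replicates at the single tested dose of 50% or more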
Active calls of the source: *; ? = inconclusive; nt = no result shown.

SMILES	CF NFkB block	MITF TRPM1 inh	HIF-2a inh	ABHD5 PLIN5 PPI	Peg3 prom inh-1	KKLEB cytotox	Peg3 prom inh-2	HIF-2a conf	HIF-1a cs	others
O=[N+]([O-])c1ccc(/C=C/C2=NN(c3ccccc3)C(c3ccco3)C2)o1 (stereo not given)	-86	6	-74	2	-19	1	nt	nt	nt
CCC(C)Sc1nnc(NC(=O)C2CCN(C(=O)c3ccco3)CC2)s1 (stereo not given)	-10	1	26	-15	-5	2	nt	nt	nt
Cc1ccc(-c2nc(-c3ccccn3)no2)cc1	-6	90*	87*	17	96*	-73*	89*	95*	94*	Mdm2-MdmX confirm=95*
CCc1ccc(C(=O)Nc2nc3ccccc3[nH]2)cc1	5	?	63*	5	77*	-69*	67*	84*	84*
CCC(C)[C@H](NC(=O)N1CCn2c1nc1ccccc12)C(=O)NCc1ccccc1 (stereo not given in full)	-13	12	9	4	18	-4	nt	nt	nt
CCc1nc(N)c(C#N)c(-c2ccc(F)cc2)c1C	7	-6	15	-5	3	-6	nt	nt	nt
CS(=O)(=O)c1cc(C(=O)O)cc(NCc2ccccc2)c1Oc1ccccc1	9	nt	-3	0	-5	8	nt	nt	nt
Clc1cccc(-c2nc(-c3ccccn3)no2)c1	-30	64*	53*	-1	62*	-25	52*	72*	65*
CCn1c(SCC(=O)N/N=C/c2ccc(OC)c(OC)c2)nc2ccccc21	12	-9	-5	-6	-4	-13	nt	nt	nt
CCCNC(=O)COC(=O)c1ccccc1C(=O)c1ccc(Cl)c([N+](=O)[O-])c1	101*	87*	83*	2	106*	-31	99*	42*	104*	CF NFkB inh conf=109*;Mdm2-MdmX confirm=103*
c1ccc(CN2CCC(Nc3nc(-c4cccnc4)nc4ccccc34)CC2)cc1	-6	-4	42*	5	100*	-38	70*	21	79*
O=C(c1ccc(Cl)cc1)N1CCCCC(Sc2nnc(-c3ccc4c(c3)OCO4)o2)C1=O (stereo not given)	-6	80*	64*	-4	54*	-10	58*	83*	68*
O=C(NC1=NCCS1)C1COc2ccccc2O1 (stereo not given)	5	80*	83*	4	106*	-14	82*	90*	85*
CCn1c(SCC(=O)Nc2cccc(NC(C)=O)c2)nnc1-c1ccco1	-2	-8	1	-2	4	4	nt	nt	nt
O=Nc1c(O)ccc2cc(S(=O)(=O)O)ccc12	14	-5	76*	13	62*	-5	68*	82*	12
Cn1c(SSc2ccc(-c3cccnc3)n2C)ccc1-c1cccnc1	46	37	34	5	6	-16	nt	nt	nt
O=C(CCl)Nc1cccc(-c2cnc3ccccc3n2)c1	88*	73*	-27	12	79*	-64*	92*	nt	nt	Mdm2-MdmX confirm=102*
Cc1ccc(Nc2nc(N)nc(CCl)n2)cc1	45	-40	-97	9	-110	-20	nt	nt	nt
CC(=O)n1cc(N(C(=O)CCl)c2ccc(C)cc2)c2ccccc21	93*	74*	56*	11	109*	-103*	101*	nt	nt	Mdm2-MdmX confirm=103*
COC(=O)N(C)C[C@H]1OCc2cnnn2CCCC(=O)N([C@H](C)CO)C[C@H]1C	-1	nt	13	-9	0	-5	nt	nt	nt
CCc1ccc(/C=C2\SC(=S)N(CCCC(=O)Nc3ccccn3)C2=O)cc1	3	34	96*	1	82*	-2	80*	nt	nt	Mdm2-MdmX confirm=95*
C/C(=N\NC(=O)c1n[nH]c2c1CCC2)c1cccs1	15	65*	72*	-1	94*	-25	72*	83*	50
COc1cc(C2C(C#N)=C(N)Oc3cc(O)ccc32)cc(OC)c1OC (stereo not given)	1	9	-26	-3	10	-22	nt	nt	nt
O=C(NC1=NCCS1)c1ccccc1OCc1ccc(F)cc1	12	-9	5	3	19	7	nt	nt	nt
COc1cc(NS(C)(=O)=O)ccc1Nc1c2ccccc2nc2ccccc12	-119	79*	55*	3	102*	10	93*	nt	nt	Mdm2-MdmX confirm=98*
SMILES	CF NFkB block	MITF TRPM1 inh	HIF-2a inh	ABHD5 PLIN5 PPI	Peg3 prom inh-1	KKLEB cytotox	Peg3 prom inh-2	HIF-2a conf	HIF-1a cs	others
O=c1c2ccccc2sc2ccc(C#CC3(O)CCCCC3)cc12	-25	93*	87*	-5	79*	-85*	92*	94*	104*
O=C(CS(=O)(=O)c1ccccc1)Nc1nccs1	28	2	-1	-7	-3	-8	nt	nt	nt
Cc1cccc(C)c1NC(=O)C(c1ccccc1F)n1c(=O)c(-c2cc3ccccc3[nH]2)nc2ccccc21 (stereo not given)	nt	nt	-5	3	nt	nt	nt	nt	nt
C[C@@H]1CCCCO[C@H](CN(C)C(=O)Nc2cccc3ccccc23)[C@@H](C)CN([C@H](C)CO)C(=O)c2cc(NC(=O)c3ccccc3)ccc2O1	16	nt	17	1	5	-14	nt	nt	nt
Cn1nnnc1Sc1ncnc2scc(-c3ccsc3)c12	47	82*	66*	9	95*	7	96*	49*	100*	Mdm2-MdmX confirm=103*
O=C(NC1=C(NC2CCS(=O)(=O)C2)C(=O)c2ccccc2C1=O)c1ccccc1 (stereo not given)	79*	0	-42	-4	68*	-22	49*	nt	nt	Mdm2-MdmX confirm=93*
O=c1c2ccccc2oc2cc(C#CC3(O)CCCCC3)ccc12	4	49	44*	-12	60*	-42	59*	73*	97*
CCOc1ccc(C(=O)Nc2cccc(C(=O)O)c2C)cc1Cl	3	67*	54*	-1	55*	5	14	54*	13
Oc1[nH]c2ccc(Br)cc2c1N=NC(=S)N1CCOCC1	32	99*	68*	2	76*	0	85*	nt	nt	Mdm2-MdmX confirm=99*
CCN(Cc1ccccc1)C(=O)Cn1c(=O)n(-c2ccc(OC)cc2OC)c(=O)c2c(C)c(C)sc21	-21	-6	16	-3	20	3	nt	nt	nt
O=C(O)c1ccc(Nc2nc3c(s2)CCCC3)cc1	-1	64*	46*	-8	67*	-1	54*	64*	52*
